Reference: PubChem BioAssay (NCATS)
Results filed as inconclusive are left out. Entries that show only a call come without a potency. Active and inactive are the calls of the source. Calls follow the shape of the dose curve; as a rule, active = well fitted inhibition curve with a large enough effect; inconclusive = small, poorly fitted or top-dose-only effect; inactive = flat fitted curve, though single readings scatter.

assay: BET inhibitor-based combinations targeting novel dependencies in MECOM-rearranged (r) AML: AML-194 cell line (AID 2202237; also: nearly all actives have a fitted effect of over 40% in size); settings: AML-194 (MECOM-r AML) viability, CellTiter-Glo, 48 h; series mostly up to 46 µM
Description: Ecotropic viral insertion site 1 (EVI1) is located on chromosome 3q26.2 as part of the MECOM (MDS and EVI1 complex) locus. Under normal hematopoiesis, EVI1 is a regulator of hematopoietic stem cell maintenance and self-renewal and EVI1 levels decrease as the cells differentiate. In approximately 5-10% of de novo acute myeloid leukemia (AML) EVI1 is aberrantly expressed, including Chromosomal inv(3)(q21;q26.2) or t(3;3)(q21;q26.2) alterations (MECOM-r) that account for about 50% of AML with EVI1 overexpression 31. AMLs with high levels of EVI1 have a poor prognosis and an overall survival time averaging between 10-14 months. EVI1 overexpression confers resistance in leukemia cells, highlighting the need to develop new targeted therapies for EVI1 overexpressing AMLs.
Here, we performed an unbiased chemical drug screening by evaluating the single agent activity of a collection of 2,480 oncology-focused, approved and investigational drugs (NCATS Mechanism Interrogation Plates, MIPE v5.0) against a panel of seven AML cell lines. These included four MECOM-r cell-lines (AML-191, AML-194, UCSD-AML1 and HNT-34) and three non-MECOM-r AMLs (MV4-11, OCI-AML3 and SET-2). Exploiting the mechanistic redundancy built in the library, we identified target-level sensitivities in MECOM-r AML cells and relative activity as compared to other AML subtypes.
A collection of 2480 mechanistically annotated dugs (MIPE v5.0) was used to screen four 3q26.2 rearranged AML cell lines and three non-3q26.2 rearranged AML cell lines. This library purposely exploits redundancy by including multiple inhibitors of key onco-targets, while simultaneously encompassing mechanistic diversity, targeting more than 800 distinct mechanisms of action. Briefly, cells were seeded in 5 uL of growth media using a Multidrop Combi dispenser into 1536 well white polystyrene tissue culture treated plates (Corning) at a density of 500cells/well. For each cell-line, for each of the 2480 drugs in MIPE v5.0 library, an 11-point dose curve was generated via a 1536 pin-tool. Plates were incubated for 48 hr at standard incubator conditions, covered by a stainless steel gasketed lid to prevent evaporation. Cell viability was determined by luminescence based, Cell Titer Glo assay (Promega). In detail, 3 uL of Cell Titer Glo were added to each well and plates were incubated at room temperature for 15 min with a stainless-steel lid in place. Luminescence readings were taken using a Viewlux (PerkinElmer) with a 2 s exposure time per plate. Compound dose-response curves were normalized to DMSO and empty well controls on each plate. Quantitative drug activity data from dose-response curves was determined utilizing area Under the Curve (AUC) and Z-transformed AUC (Z-AUC, a mean-centering transformation applied to each individual cell-line screened).
Potency is read from the fitted curve at half-maximal effect.

SMILES	Potency
CCc1c2c(nc3ccc(OC(=O)N4CCC(N5CCCCC5)CC4)cc13)-c1cc3c(c(=O)n1C2)COC(=O)[C@]3(O)CC	332 nM (active)
c1nc2nc(Nc3ccc(N4CCOCC4)cc3)nc(NC3CCCCC3)c2[nH]1	2630 nM (active)
CN(C)C1CCN(C(=O)c2ccc(NC(=O)Nc3ccc(-c4nc(N5CCOCC5)nc(N5CCOCC5)n4)cc3)cc2)CC1	1480 nM (active)
Nc1ccn(C2CO[C@H](CO)O2)c(=O)n1 (stereo not given in full)	inactive
O=C(NCCCNC(=O)c1ccc[nH]c1=O)c1cc(-c2ccccc2)on1	14800 nM (active)
O=C1N(c2ccccc2)c2ccccc2C1(Cc1ccncc1)Cc1ccncc1	inactive
NCC1CCN(c2nccc(-c3ccc4ccccc4c3)n2)CC1	2950 nM (active)
COc1ccc(C=Cc2cc(OC)c(OC)c(OC)c2)cc1NC(=O)[C@H](N)CO	296 nM (active)
O=C(O)[C@H](Cc1c[nH]c2ccccc12)N1C(=O)c2ccccc2C1=O	inactive
Cc1ccc(Nc2nccc(N(C)c3ccc4c(C)n(C)nc4c3)n2)cc1S(N)(=O)=O	18600 nM (active)
c1cc(-c2cnn3cc(-c4ccc(N5CCNCC5)cc4)cnc23)c2cccnc2c1	2950 nM (active)
COc1cc(CCc2cc(NC(=O)c3ccc(N4C[C@@H](C)N[C@@H](C)C4)cc3)n[nH]2)cc(OC)c1	14800 nM (active)
O=C(c1cncc(Br)c1)N1CCC(N2CCCC2)CC1	inactive
O=C(O)Cn1nnc(-c2cc(N3CCC(Oc4cc(F)ccc4Br)CC3)no2)n1	inactive
Cn1ncnc1[C@H]1c2n[nH]c(=O)c3cc(F)cc(c23)N[C@@H]1c1ccc(F)cc1	1860 nM (active)
c1ccc(-c2oc3ncnc(NC[C@@H]4CCCO4)c3c2-c2ccccc2)cc1	inactive
O=C(Nc1cc(C(F)(F)F)cc(C(F)(F)F)c1)c1cc(Cl)ccc1O	2630 nM (active)
C[C@H](CCC(=O)O)[C@H]1CCC2C3C[C@H](O)[C@@H]4C[C@H](O)CC[C@]4(C)C3CC[C@@]21C (stereo not given in full)	inactive
CN(C)CCCN1c2ccccc2CCc2ccc(Cl)cc21	inactive
CCc1cc(-c2n[nH]c(C)c2-c2ccc3c(c2)OCCO3)c(O)cc1O	16600 nM (active)

SMILES	Potency
Nc1nc(N)c2nc(-c3cccc(O)c3)c(-c3cccc(O)c3)nc2n1	inactive
COC1CCC(C(=O)c2ccc3nc4c(cc3c2)CCCO4)CC1 (stereo not given)	inactive
CC(C)Nc1cc(C(F)(F)F)cc2nc(NC(=O)c3cccnc3)nn12	inactive
COC(=O)[C@H](c1ccccc1Cl)N1CCc2sccc2C1	inactive
CS(=O)(=O)OCCCCOS(C)(=O)=O	inactive
CNNCc1ccc(C(=O)NC(C)C)cc1	inactive
COCCOc1nc(-c2ccc(Cl)c(Cl)c2)n(-c2ccc(NC(=O)CCl)cc2)n1	934 nM (active)
CCN(CC)CCOc1ccc(Nc2ncc3cc(-c4c(Cl)cccc4Cl)c(=O)n(C)c3n2)cc1	2950 nM (active)
CCNC(=O)CCC/C=C\C[C@@H]1[C@@H](/C=C/C(O)CCc2ccccc2)[C@@H](O)C[C@@H]1O (stereo not given in full)	inactive
Cc1cc(-c2ncc(CC(=O)Nc3ccc(-c4cnccn4)cn3)cc2C)ccn1	inactive
Cc1csc(NC(=O)c2sc3nc4c(c(C(F)(F)F)c3c2N)CCC4)n1	inactive
CCOc1cc(C(=O)Nc2ccc(Cl)c(-c3nc4ccccc4[nH]3)c2)cc(OCC)c1OCC	inactive
CCCc1nc2c(C)cc(-c3nc4ccccc4n3C)cc2n1Cc1ccc(-c2ccccc2C(=O)O)cc1	inactive
c1ccc2c(Oc3nc(Nc4ccc(N5CCOCC5)cc4)c4ncn(C5CCCCC5)c4n3)cccc2c1	inactive
CCCCCCCCc1ccc(CCC(N)(CO)CO)cc1	14800 nM (active)
COc1cc2nc(N3CCCN(C)CC3)nc(NC3CCN(Cc4ccccc4)CC3)c2cc1OC	10500 nM (active)
CCC(CC)CC1(C(=O)Nc2ccccc2SC(=O)C(C)C)CCCCC1	inactive
CC1(C)CN(C(=O)c2ccc(-c3cccc4nc(NC(=O)C5CC5)nn34)cc2)C1	inactive
CC(C)(C)C(=O)Oc1ccc2c(c1)nc(NC(=O)c1cccc([N+](=O)[O-])c1)n2CCCO	inactive
C[C@@H](Oc1cc(-c2cnn(C3CCNCC3)c2)cnc1N)c1c(Cl)ccc(F)c1Cl	1480 nM (active)
